Experimental data from PubChem BioAssay (NCI).
About 83,000 compounds went through this panel and 20% of them were active in at least one assay; those are over-represented in the sample as a whole.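 Activity criterion: percent growth below 10, measured after cells in 96-well plates were exposed to a single compound concentration for 48 hours.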 Activity calls are given as the source filed them.

Assays:
Experiment in all cases: NCI-60 one-dose screen, 48 h (100 = growth as untreated, 0 = no growth, -100 = all killed)
T-47D breast = test system: T-47D breast
BT-549 breast = test system: BT-549 breast
MDA-MB-435 melanoma = test system: MDA-MB-435 melanoma
SW-620 colon = test system: SW-620 colon
MCF7 breast = test system: MCF7 breast
HCT-116 colon = test system: HCT-116 colon
HCC-2998 colon = test system: HCC-2998 colon
KM12 colon = test system: KM12 colon

Measured: growth

CC(=O)/C=C/c1ccc(N(C)Cc2ccc(C(C)(C)C)cc2)cc1
active: T-47D breast; 100 µM -53.9% | BT-549 breast; 100 µM -90.8% | MDA-MB-435 melanoma; 100 µM -54.3% | SW-620 colon; 100 µM -53.5% | MCF7 breast; 100 µM -22.6% | HCT-116 colon; 100 µM -66.2% | HCC-2998 colon; 100 µM -41.2% | KM12 colon; 100 µM -45.7%
inactive: T-47D breast; 10 µM 62.5% | BT-549 breast; 10 µM 101% | MDA-MB-435 melanoma; 10 µM 88.5% | SW-620 colon; 10 µM 88.5% | MCF7 breast; 10 µM 80.3% | HCT-116 colon; 10 µM 79.9% | HCC-2998 colon; 10 µM 99.6% | KM12 colon; 10 µM 95.5%

COc1cc(F)c(/C=C/c2cc(/C=C/c3cc(OC)c(OC)cc3F)n(-c3cc(F)cc(F)c3)n2)cc1OC
active: MDA-MB-435 melanoma; 10 µM unless noted -4.07% | SW-620 colon; 10 µM unless noted 0.82% | MCF7 breast; 10 µM unless noted 8.88%
inactive: T-47D breast; 10 µM unless noted 64% | BT-549 breast; 10 µM unless noted 75.5% | HCT-116 colon; 10 µM unless noted 100% | HCC-2998 colon; 10 µM unless noted 85.5% | KM12 colon; 10 µM unless noted 27.9%

CCCN1C(=O)/C(=c2\sc3n(c2=O)C2C(NN=3)N(CC)C(=O)N2CC)c2ccccc21 (stereo not drawn)
active: MDA-MB-435 melanoma; 10 µM unless noted -21.2% | MCF7 breast; 10 µM unless noted 9.94% | HCT-116 colon; 10 µM unless noted 7.6%
inactive: T-47D breast; 10 µM unless noted 27.8% | BT-549 breast; 10 µM unless noted 20.8% | SW-620 colon; 10 µM unless noted 24.9% | HCC-2998 colon; 10 µM unless noted 15.5% | KM12 colon; 10 µM unless noted 20%

CN(C)CCCn1c2c(c3ccc(N4CCNCC4)cc3c1=O)C(=O)c1ccccc1-2
active: SW-620 colon; 10 µM unless noted -21.6% | MCF7 breast; 10 µM unless noted -28.2% | HCT-116 colon; 10 µM unless noted -89.1% | HCC-2998 colon; 10 µM unless noted -68.9% | KM12 colon; 10 µM unless noted -32.1%
inactive: T-47D breast; 10 µM unless noted 44% | BT-549 breast; 10 µM unless noted 54.2% | MDA-MB-435 melanoma; 10 µM unless noted 20%

COc1ccc(C(=O)N/N=C/c2ccc(O)cc2O)cc1Nc1ccnc(C(F)(F)F)c1
inactive: T-47D breast; 10 µM unless noted 21.6% | BT-549 breast; 10 µM unless noted 55.6% | MDA-MB-435 melanoma; 10 µM unless noted 32.7% | SW-620 colon; 10 µM unless noted 35.8% | MCF7 breast; 10 µM unless noted 21.9% | HCT-116 colon; 10 µM unless noted 15.6% | HCC-2998 colon; 10 µM unless noted 40.9% | KM12 colon; 10 µM unless noted 69.4%

COc1ccc(-c2cc3cnc4ccccc4c3oc2=O)cc1
inactive: T-47D breast; 10 µM unless noted 87.1% | BT-549 breast; 10 µM unless noted 101% | MDA-MB-435 melanoma; 10 µM unless noted 98.6% | SW-620 colon; 10 µM unless noted 95.8% | MCF7 breast; 10 µM unless noted 86.9% | HCT-116 colon; 10 µM unless noted 93.3% | HCC-2998 colon; 10 µM unless noted 89.2% | KM12 colon; 10 µM unless noted 103%

O=C1c2cc3c(cc2-c2c1c1ccc(Cl)cc1c(=O)n2CCCn1ccnc1)OCO3
active: T-47D breast; 10 µM unless noted -0.548% | BT-549 breast; 10 µM unless noted -20.3% | MDA-MB-435 melanoma; 10 µM unless noted -58.8% | SW-620 colon; 10 µM unless noted 1.05% | MCF7 breast; 10 µM unless noted -9.33% | HCT-116 colon; 10 µM unless noted -23% | KM12 colon; 10 µM unless noted 1.36%
inactive: HCC-2998 colon; 10 µM unless noted 15%

O=C(Nc1ccc(F)cc1)c1cc2cc(Nc3nc(-c4ccccc4)nc4ccccc34)ccc2oc1=O
inactive: T-47D breast; 10 µM unless noted 95.7% | BT-549 breast; 10 µM unless noted 100% | MDA-MB-435 melanoma; 10 µM unless noted 108% | SW-620 colon; 10 µM unless noted 107% | MCF7 breast; 10 µM unless noted 97.9% | HCT-116 colon; 10 µM unless noted 96.3% | HCC-2998 colon; 10 µM unless noted 113% | KM12 colon; 10 µM unless noted 102%

C=CCN1C=CC(=O)[C@H](O[Si](C)(C)C(C)(C)C)[C@@H]1/C=C/c1ccccc1
active: T-47D breast; 10 µM unless noted -80.7% [100 µM] | BT-549 breast; 10 µM unless noted -62.4% [100 µM] | MDA-MB-435 melanoma; 10 µM unless noted -48.2% [100 µM] | SW-620 colon; 10 µM unless noted -58.9% [100 µM] | MCF7 breast; 10 µM unless noted -75.1% [100 µM] | HCT-116 colon; 10 µM unless noted -77.5% [100 µM] | HCC-2998 colon; 10 µM unless noted -87.3% [100 µM] | KM12 colon; 10 µM unless noted -71.8% [100 µM]

COc1cc(N=Nc2ccc(O)c3ncccc23)c2ncccc2c1
inactive: T-47D breast; 10 µM unless noted 20.2% | BT-549 breast; 10 µM unless noted 39% | MDA-MB-435 melanoma; 10 µM unless noted 42.4% | SW-620 colon; 10 µM unless noted 30.5% | MCF7 breast; 10 µM unless noted 27.5% | HCT-116 colon; 10 µM unless noted 19.4% | HCC-2998 colon; 10 µM unless noted 36.3% | KM12 colon; 10 µM unless noted 28.1%

O=C1OCC2=C1C(c1cccc([N+](=O)[O-])c1)c1cc3c(cc1N2CCO)CCC3 (stereo not drawn)
active: MDA-MB-435 melanoma; 10 µM unless noted -34.9% | HCT-116 colon; 10 µM unless noted 7.18% | HCC-2998 colon; 10 µM unless noted 6.84%
inactive: T-47D breast; 10 µM unless noted 65.9% | BT-549 breast; 10 µM unless noted 31.5% | SW-620 colon; 10 µM unless noted 22.2% | MCF7 breast; 10 µM unless noted 20% | KM12 colon; 10 µM unless noted 15.7%

COc1ccc(/C=N\Nc2nc(SCC(C)C)nc(-c3ccc(OC)cc3)c2C#N)cc1
active: HCT-116 colon; 10 µM unless noted 2.29%
inactive: T-47D breast; 10 µM unless noted 16.2% | BT-549 breast; 10 µM unless noted 110% | MDA-MB-435 melanoma; 10 µM unless noted 68.5% | SW-620 colon; 10 µM unless noted 51% | MCF7 breast; 10 µM unless noted 59.3% | HCC-2998 colon; 10 µM unless noted 64.2% | KM12 colon; 10 µM unless noted 62.6%

COc1ccc(Nc2nn3c(SCC(=O)c4ccc(C)cc4)nnc3s2)cc1
inactive: T-47D breast; 10 µM unless noted 73.2% | BT-549 breast; 10 µM unless noted 92.2% | MDA-MB-435 melanoma; 10 µM unless noted 105% | SW-620 colon; 10 µM unless noted 98.1% | MCF7 breast; 10 µM unless noted 91.8% | HCT-116 colon; 10 µM unless noted 106% | HCC-2998 colon; 10 µM unless noted 111% | KM12 colon; 10 µM unless noted 97.3%

CCN(C(=O)N1CCN(c2cc3c(cc2F)c(=O)c(C(=O)O)cn3C2CC2)CC1)c1nc(-c2ccccc2)cs1
active: BT-549 breast; 10 µM unless noted -9.57% | HCT-116 colon; 10 µM unless noted 6.31%
inactive: T-47D breast; 10 µM unless noted 55.4% | MDA-MB-435 melanoma; 10 µM unless noted 27.3% | SW-620 colon; 10 µM unless noted 23.3% | MCF7 breast; 10 µM unless noted 14.9% | HCC-2998 colon; 10 µM unless noted 21% | KM12 colon; 10 µM unless noted 21.1%

CC12OC(CC(O)C1O)n1c3ccccc3c3c4c(c5c6ccccc6n2c5c31)C(=O)N(CCN1CCOCC1)C4=O (stereo not drawn)
active: T-47D breast; 10 µM unless noted -5.19% | MCF7 breast; 10 µM unless noted 4.28% | HCC-2998 colon; 10 µM unless noted 6.48%
inactive: BT-549 breast; 10 µM unless noted 22.6% | MDA-MB-435 melanoma; 10 µM unless noted 21.7% | SW-620 colon; 10 µM unless noted 16% | HCT-116 colon; 10 µM unless noted 14.1% | KM12 colon; 10 µM unless noted 14.6%
